From PubChem BioAssay
Pf apPOL inh – Pf-apPOL inhibitors, biochemical, fluorescence. Plasmodium falciparum apicoplast DNA polymerase (apPOL). Recombinant Pf-apPOL, molecular beacon fluorescence, 1.5 h. inhibition, % at 10 µM. 210,000 compounds, 0.25% hits. AID 1794808, 2022
mHTT-CaM PPI inh – mutant huntingtin-calmodulin interaction inhibitors – biochemical, AlphaScreen, primary screen | P42858 | AlphaScreen His-mHTT/GST-CaM binding, luminescence | inhibition, % at 15 µM | 190,000 compounds, 3.6% hits | AID 1671202, 2021;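 further: 0% = both proteins with DMSO and 100% = one protein alone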
Target sequence (P42858 whole entry, looked up, stated change not applied): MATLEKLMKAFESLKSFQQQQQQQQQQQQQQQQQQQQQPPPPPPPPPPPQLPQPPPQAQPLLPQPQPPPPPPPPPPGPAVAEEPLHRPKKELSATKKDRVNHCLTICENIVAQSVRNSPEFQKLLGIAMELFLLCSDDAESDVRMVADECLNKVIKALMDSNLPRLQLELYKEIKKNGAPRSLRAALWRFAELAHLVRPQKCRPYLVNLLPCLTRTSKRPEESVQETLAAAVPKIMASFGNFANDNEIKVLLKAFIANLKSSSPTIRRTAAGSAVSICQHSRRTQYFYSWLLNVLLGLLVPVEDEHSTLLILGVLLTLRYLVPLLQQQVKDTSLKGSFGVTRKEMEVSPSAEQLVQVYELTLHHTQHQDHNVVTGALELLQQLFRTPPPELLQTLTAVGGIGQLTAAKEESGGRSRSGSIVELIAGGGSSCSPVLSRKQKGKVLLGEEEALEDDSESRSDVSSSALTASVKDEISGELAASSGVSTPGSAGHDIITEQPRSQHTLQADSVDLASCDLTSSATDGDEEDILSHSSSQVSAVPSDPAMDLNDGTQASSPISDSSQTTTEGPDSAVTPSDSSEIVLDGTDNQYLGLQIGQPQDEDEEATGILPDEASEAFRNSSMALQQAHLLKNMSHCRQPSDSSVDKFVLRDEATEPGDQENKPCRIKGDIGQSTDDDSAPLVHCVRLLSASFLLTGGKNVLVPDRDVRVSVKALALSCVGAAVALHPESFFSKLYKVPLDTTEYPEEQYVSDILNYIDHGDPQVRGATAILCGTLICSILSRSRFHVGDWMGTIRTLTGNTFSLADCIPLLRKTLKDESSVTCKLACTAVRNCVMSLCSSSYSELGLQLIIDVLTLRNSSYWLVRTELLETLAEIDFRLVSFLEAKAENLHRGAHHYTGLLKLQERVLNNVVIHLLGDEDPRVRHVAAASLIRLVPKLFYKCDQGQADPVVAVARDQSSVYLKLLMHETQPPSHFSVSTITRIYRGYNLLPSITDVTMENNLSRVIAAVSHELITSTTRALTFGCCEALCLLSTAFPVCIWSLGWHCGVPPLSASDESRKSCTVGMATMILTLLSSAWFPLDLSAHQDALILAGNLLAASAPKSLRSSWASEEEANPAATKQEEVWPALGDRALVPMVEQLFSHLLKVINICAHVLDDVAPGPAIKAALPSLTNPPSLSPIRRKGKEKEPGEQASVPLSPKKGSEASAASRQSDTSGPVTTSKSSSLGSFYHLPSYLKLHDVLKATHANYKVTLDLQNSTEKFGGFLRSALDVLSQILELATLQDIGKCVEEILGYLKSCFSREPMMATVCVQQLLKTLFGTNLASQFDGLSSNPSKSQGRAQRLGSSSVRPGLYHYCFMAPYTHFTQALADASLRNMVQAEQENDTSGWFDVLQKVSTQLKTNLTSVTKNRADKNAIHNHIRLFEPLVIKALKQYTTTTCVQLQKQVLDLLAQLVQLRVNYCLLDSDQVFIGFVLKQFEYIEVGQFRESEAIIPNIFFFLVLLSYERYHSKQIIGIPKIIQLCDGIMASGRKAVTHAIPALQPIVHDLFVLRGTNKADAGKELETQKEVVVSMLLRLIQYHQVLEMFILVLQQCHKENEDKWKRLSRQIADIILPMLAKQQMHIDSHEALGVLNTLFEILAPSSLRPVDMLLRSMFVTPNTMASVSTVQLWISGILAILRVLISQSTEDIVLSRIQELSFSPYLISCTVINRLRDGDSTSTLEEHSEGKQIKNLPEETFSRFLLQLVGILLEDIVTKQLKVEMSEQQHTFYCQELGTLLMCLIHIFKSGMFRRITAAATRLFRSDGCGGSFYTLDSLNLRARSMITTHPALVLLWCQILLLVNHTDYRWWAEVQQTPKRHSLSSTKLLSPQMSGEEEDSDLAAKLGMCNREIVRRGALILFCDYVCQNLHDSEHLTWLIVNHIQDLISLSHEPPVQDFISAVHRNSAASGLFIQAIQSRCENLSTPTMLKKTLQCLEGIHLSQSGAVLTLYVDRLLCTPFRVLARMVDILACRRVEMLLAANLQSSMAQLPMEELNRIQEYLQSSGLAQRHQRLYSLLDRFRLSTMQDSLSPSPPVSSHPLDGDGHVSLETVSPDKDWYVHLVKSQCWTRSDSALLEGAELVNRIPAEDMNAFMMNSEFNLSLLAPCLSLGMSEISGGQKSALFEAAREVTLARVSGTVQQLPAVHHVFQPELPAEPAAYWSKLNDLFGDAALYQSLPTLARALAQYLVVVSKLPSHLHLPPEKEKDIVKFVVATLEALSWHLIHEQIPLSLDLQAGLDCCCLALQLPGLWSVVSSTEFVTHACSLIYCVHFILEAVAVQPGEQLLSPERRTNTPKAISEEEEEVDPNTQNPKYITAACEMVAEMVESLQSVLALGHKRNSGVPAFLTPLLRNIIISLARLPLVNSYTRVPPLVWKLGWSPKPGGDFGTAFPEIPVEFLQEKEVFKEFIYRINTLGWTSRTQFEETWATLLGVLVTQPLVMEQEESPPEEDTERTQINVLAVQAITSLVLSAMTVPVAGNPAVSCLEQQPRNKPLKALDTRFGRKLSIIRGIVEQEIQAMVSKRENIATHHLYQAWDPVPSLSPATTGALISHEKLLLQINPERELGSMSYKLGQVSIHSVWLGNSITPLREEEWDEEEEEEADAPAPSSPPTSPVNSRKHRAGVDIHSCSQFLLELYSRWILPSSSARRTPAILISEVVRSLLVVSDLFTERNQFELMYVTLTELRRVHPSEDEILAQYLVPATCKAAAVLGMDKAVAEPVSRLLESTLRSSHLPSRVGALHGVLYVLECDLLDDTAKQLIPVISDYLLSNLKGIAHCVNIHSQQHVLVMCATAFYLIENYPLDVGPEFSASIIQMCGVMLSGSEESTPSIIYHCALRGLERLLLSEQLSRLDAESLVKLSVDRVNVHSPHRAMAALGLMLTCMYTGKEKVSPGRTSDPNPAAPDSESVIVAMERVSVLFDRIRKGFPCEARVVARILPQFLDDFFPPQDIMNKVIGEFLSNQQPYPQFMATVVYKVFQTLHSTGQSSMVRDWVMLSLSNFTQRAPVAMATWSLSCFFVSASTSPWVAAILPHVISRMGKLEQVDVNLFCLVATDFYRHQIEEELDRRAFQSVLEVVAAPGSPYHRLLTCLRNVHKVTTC
* = called active by the depositor; . = no result given. Sampled rows, rich in hits. Any-hit rate of the full collection: about 3.5%. No stated cut-off is given here; in the data, active means inhibition above about 50%; inactive means the rest.

SMILES	Pf apPOL inh	mHTT-CaM PPI inh
COCCNS(=O)(=O)c1ccc(I)cc1	-2	2
COc1cccc2sc(Nc3nnc(-c4cccs4)o3)nc12	-265	76*
CC(NC(=O)C(=O)Nc1cccc(Cl)c1Cl)c1ccccc1 (stereo unspecified)	-2	0
COc1ccc(C(=O)Nc2c3c(nn2C(C)(C)C)CSC3)cc1	-2	23
O=C(Nc1nnc(C(F)(F)F)s1)c1cccc([N+](=O)[O-])c1	-4	-3
COc1ccc(-n2nc3c(c2NC(=O)c2cccc(OC)c2)CSC3)cc1	-3	34
C=CCN(c1ccccc1)C(C(=O)NC1CCCC1)c1cc2c(cc1[N+](=O)[O-])OCO2 (stereo unspecified)	-4	10
CC[C@@H]1C(c2cccc(Cl)c2)=NN(c2ccc(Br)cc2)[C@H]1C(=O)N1CCOC1=O	6	95*
O=C(NCc1ccccc1F)C1Cc2ccccc2N2CCN(c3cnccn3)CC12 (stereo unspecified)	48	84*
O=C(NCCCc1ccccc1)c1ccc2c(c1)NC(=O)C1CCCCN21 (stereo unspecified)	-4	-2
O=C(CN1C(=O)/C(=C/c2ccccc2)Sc2ccccc21)NCCc1ccc(Cl)cc1	-4	-3
COc1ccc(NC(NC(=O)c2cc([N+](=O)[O-])cc([N+](=O)[O-])c2)C(Cl)(Cl)Cl)cc1 (stereo unspecified)	-6	69*
Cc1ccccc1C1CCC2(CC1)CCN(CC[C@@H](O)c1ccccc1)C2=O (stereo partly specified)	-9	53*
CN1C(=O)C(C)(C(=O)Nc2ccc(Cl)cc2F)Oc2cccnc21 (stereo unspecified)	-3	1
CCCC1c2ccc(C)n2CCN1C(=O)Nc1cccc(Cl)c1 (stereo unspecified)	6	28
O=C(NC(Nc1ccccc1)C(Cl)(Cl)Cl)c1ccc(Br)cc1 (stereo unspecified)	4	57*
CC1CCCCC1NC(=O)c1ccc(COc2cccc3c2OC(C)(C)C3)cc1 (stereo unspecified)	-9	-3
O=c1nc(/C=C/c2ccc(O)cc2)cc(C(F)(F)F)[nH]1	4	15
COc1ccc(C2CC(C(F)(F)F)n3ncc(C(=O)NC(C)(C)C)c3N2)cc1 (stereo unspecified)	0	2
CC(=O)c1ccc(OC2OC3COC(c4cccc(Br)c4)OC3C(O)C2O)cc1 (stereo unspecified)	-1	6
COc1cccc(C2CC(=O)Nc3cc(C)c(C)cc32)c1 (stereo unspecified)	-3	19
COCCNC(=O)C1(C)CCC(=O)N1CCc1c[nH]c2ccccc12 (stereo unspecified)	-1	2
Cc1ccc(-c2nc(C3CCN(S(=O)(=O)c4cc(C)c(C)cc4C)CC3)no2)cc1	-4	-4
CC(=O)Nc1ccc(S(=O)(=O)Nc2cccc(Br)c2)cc1	-7	-4
CN(C)C(=O)c1cccc2c1NC(c1ccc(Br)cc1)C1CC=CC21 (stereo unspecified)	-38	64*
SMILES	Pf apPOL inh	mHTT-CaM PPI inh
Cc1ccc(Cl)cc1N1CCN(CCNC(=O)C2(n3cccc3)CCCCC2)CC1	-15	56*
Cc1ccc(-c2cnc(N3CCCC(C(=O)NC4CCCCC4)C3)nc2)cc1 (stereo unspecified)	2	-8
COc1ccc(NC(=O)C2CN(C(=O)c3ccncc3)CC23CCCCC3)c(C)c1 (stereo unspecified)	-1	10
O=C1NC(=O)c2cc(-c3ccccc3)ccc21	2	-8
CS(=O)(=O)NCCSCc1ccc(Cl)c(Cl)c1	-2	4
OCCCn1c(-c2ccc(Cl)s2)csc1=Nc1ccccc1	19	41
COc1ccc(C2=NN(S(C)(=O)=O)C(c3cc4cc(OC)ccc4nc3Cl)C2)cc1 (stereo unspecified)	-5	23
CCOc1ccc(N=C2C(=O)Nc3ccc(C)c(Br)c32)cc1	-2	57*
COc1ccc(C(=O)Nc2nnc(-c3ccccc3)o2)cc1OC	-4	12
Cc1ccc(F)c(NC(=O)Nc2ccccc2)c1	6	-12
CCN(CC)c1cc(CNC(=O)Nc2cccc(Br)c2)ccn1	2	9
COc1ccc(OCC(=O)N2CCCC2c2nc(-c3cccc(C)c3)no2)cc1 (stereo unspecified)	1	15
O=C(ON1C(=O)C2C3C=CC(O3)C2C1=O)c1cccnc1Oc1ccccc1 (stereo unspecified)	77*	.
O=C1OC(c2ccccc2F)=N/C1=C\C(Cl)=C\c1ccccc1	-1	8
Cc1ccnc(NC(c2ccccc2[N+](=O)[O-])c2ccc3cccnc3c2O)c1 (stereo unspecified)	-3	100*
Cc1cc(C)nc(SCCCCSc2nc(C)cc(C)n2)n1	-6	-7
O=C(CCCn1c(=O)[nH]c2ccc(Br)cc2c1=O)NCc1ccccc1Cl	-4	-1
O=C1NC(=Nc2cccc(Cl)c2Cl)S/C1=C\c1ccco1	-15	100*
O=C(CC1c2ccccc2C=C(c2ccsc2)N1c1ccc(-c2cccnc2)cc1)C1CC1 (stereo unspecified)	-6	84*
COc1ccccc1/C=C1\SC(=O)N(CCC(=O)Nc2ccccc2)C1=O	0	1
CN(C)c1cccc(C(=O)N2CCC(CCOc3ccccc3F)CC2)c1	-2	95*
COc1ccc(CCCC(=O)Nc2ccc(I)cc2C)cc1	93*	-4
O=C(NCc1cccc(F)c1)C1CCN(c2nnc3ccc(Cl)cn23)CC1	-2	-2
O=C(Cn1cccc1)N1CCC(c2nnc(-c3ccco3)s2)CC1	21	-8
CCn1cc(CN2CCC(C(=O)NCc3ccc(N(C)C)cc3)CC2)c2cc(OC)ccc21	-2	56*
SMILES	Pf apPOL inh	mHTT-CaM PPI inh
Cc1cc(Cl)ccc1OCC(O)CN1CCN(c2ccccc2)CC1 (stereo unspecified)	-4	93*
CCCC(=O)NC(c1ccc(Cl)cc1)c1ccc2cccnc2c1O (stereo unspecified)	6	99*
COc1nc(N)c(C#N)c(-c2ccc3c(c2)OCO3)c1C#N	-19	40
Cc1ccc(NC(=O)Cc2ccccc2)c(C)c1	-2	-12
CCC(=O)Nc1nc2ccccc2n1CC	-15	-2
CN1CCN(CC(O)COc2ccc(C34CC5CC(CC(C5)C3)C4)cc2)CC1 (stereo unspecified)	6	96*
N=C1S/C(=C\c2cc3c(cc2Cl)OCO3)C(=O)N1c1nccs1	11	11
Cn1ncc2c1ncn1nc(COc3ccc(Cl)cc3)nc21	-3	-2
CC(C)C(=O)N1CCc2ccccc2C1C(=O)NCc1ccc(N(C)C)cc1 (stereo unspecified)	-5	1
O=C(COc1ccc(F)cc1)N1CCC(CCOc2ccccc2)CC1	-3	70*
CCOc1ccc(CN2CCCC2c2cc(C(C)C)on2)cc1OC (stereo unspecified)	-4	6
Cc1ccc(CCNC(=O)c2cc3n(n2)CCCN(Cc2ccc(F)cc2)C3=O)cc1	26	3
N#CC1=C(S)NC(O)(c2ccccc2)C([n+]2ccc3ccccc3c2)C1c1cccc(F)c1 (stereo unspecified)	-6	69*
COc1ccc(Cn2c(Oc3ccccc3)nc3c2c(=O)n(C)c(=O)n3C)cc1	1	-6
CC(=O)N1CCc2ccccc2C1C(=O)NCc1cccs1 (stereo unspecified)	-3	10
